This is a sample that favours compounds with a hit; in the whole collection about 10% have one here.
G9a inh: inhibitors of human histone lysine methyltransferase G9a. Q96KQ7. G9a H3K9 monomethylation, AlphaScreen, 2 h. Potency, µM (titrated, usually from 102 µM), inactives show at the highest dose activity, negative = inhibition, actives largely listed as inhibitors. 8.8% of 350,000 active. AID 504332; also: % is scaled to controls: 0 for no effect and ±100 for the full control effect; nearly all actives have a fitted effect of over 75% in size
Target sequence (Q96KQ7 913-1193 limits assumed): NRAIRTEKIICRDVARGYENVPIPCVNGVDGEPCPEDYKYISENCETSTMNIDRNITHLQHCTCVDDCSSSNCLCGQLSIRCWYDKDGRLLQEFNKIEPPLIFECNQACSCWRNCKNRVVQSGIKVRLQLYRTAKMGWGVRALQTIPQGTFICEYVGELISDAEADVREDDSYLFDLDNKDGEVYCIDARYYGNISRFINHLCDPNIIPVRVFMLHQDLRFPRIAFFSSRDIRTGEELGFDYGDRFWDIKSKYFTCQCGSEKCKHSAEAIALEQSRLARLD
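AlphaScreen read-out: biotin-H3K9 peptide (500 nM) methylation by 20 nM enzyme with 20 uM SAM, 2 h at room temperature after 15 min compound preincubation; anti-monomethyl H3K9 antibody plus donor/acceptor beads, 10 min dark.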
JMJD2A Tudor: JMJD2A Tudor domain (human) inhibition; AlphaScreen JMJD2A-Tudor / H3K4me3 peptide binding; Potency, µM (top dose mostly 114 µM), for inactives: at the top dose activity change, negative = inhibition, actives largely listed as inhibitors; 4.4% of 390,000 active; AID 504339; O75164; also: % is scaled to controls: 0 for no effect and ±100 for the full control effect; nearly all actives have a fitted effect of over 50% in size
GLS inhibitor: glutaminase GLS (human) inhibition. O94925. GLS enzymatic activity, qHTS titration. Potency, µM (series often up to 45.5 µM), without a hit: at the top dose activity change, negative = inhibition, most hits filed as inhibitors. 0.21% of 410,000 active. AID 624170; also: % is scaled to controls: 0 for no effect and ±100 for the full control effect
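hKGA; 45 mM KH2PO4 pH 8.2 + 0.02% Tween-20; cpd via pin tool; 1 mM Gln soln; GluOx/HRP/Amplex Red; RT 30 min; fluor. t0 & final.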
HP1b chromo inh: inhibitors of HP1-beta chromodomain binding to methylated histone tails. P83916. AlphaScreen HP1-beta / biotin-H3K9me3 peptide binding. Potency, µM (highest dose often 114 µM), for the others: at the highest dose activity change, negative = inhibition, usual class: inhibitors. 0.56% of 390,000 active. AID 540317; also: nearly all actives have a fitted effect of over 70% in size
Target sequence (P83916 whole entry, looked up): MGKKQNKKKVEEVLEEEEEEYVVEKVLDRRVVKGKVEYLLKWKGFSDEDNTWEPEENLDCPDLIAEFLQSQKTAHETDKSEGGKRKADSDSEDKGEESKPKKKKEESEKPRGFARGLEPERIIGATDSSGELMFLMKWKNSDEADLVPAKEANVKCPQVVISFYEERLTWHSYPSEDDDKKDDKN
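Compound inhibition of the preformed complex between 50 nM HP1-beta and 50 nM biotinylated H3K9me3 peptide was read by AlphaScreen. Buffer was PBS pH 7.4 with 0.01% Tween-20. Incubations ran 30 min at room temperature, with 10 ug/mL donor/acceptor beads.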
BAZ2B block: inhibitors of human BAZ2B bromodomain; Potency, µM (series often up to 114 µM), without a hit: top-dose activity change, negative = inhibition, usual class: inhibitors; AlphaScreen BAZ2B-H3K14Ac peptide displacement; 4.4% of 360,000 active; AID 504333; Q9UIF8; also: % is scaled to controls: 0 for no effect and ±100 for the full control effect; nearly all actives have a fitted effect of over 60% in size
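Protein-peptide AlphaScreen: BAZ2B 50 nM, b-H3K14Ac 50 nM, 1x PBS pH 7.4 + 0.01% Tween-20. Preincubation 30 min RT; cpd 30 min RT (top 110 uM); beads 20 min RT, light-protected.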
* marks the source's active call; other numbers are inactive results; ! = a repeat was not active; [ ] = dose if it differs, or a comment. Calls follow the shape of the dose curve; as a rule, active = well fitted curve in the direction sought with a large enough effect; inconclusive = small, poorly fitted or top-dose-only effect, or another doubt; inactive = no such curve, though single readings can be large; an effect the other way counts as inactive or inconclusive. Potency is read from the fitted curve at half-maximal effect.

For CCOc1ccc2c(c1)-c1c(ssc1=S)C(C)(C)N2C the results were G9a inh 3.98µM*, JMJD2A Tudor 11.2µM*, GLS inhibitor 22.6%, HP1b chromo inh 2µM* and BAZ2B block 10µM*.
For CCOC(=O)N1CCN(C(=O)c2ccc3c(SCC(=O)O)c4c(nc3c2)CCCC4)CC1 the results were G9a inh 39.8µM*, JMJD2A Tudor -16.7%, GLS inhibitor 5.9%, HP1b chromo inh 36.3% and BAZ2B block -3.4%.
Screening COc1ccc(N2CCN(c3ccc4nnc(CCC(=O)Nc5ccc(C)cc5)n4n3)CC2)cc1 returned JMJD2A Tudor inconclusive, GLS inhibitor 25.4%, HP1b chromo inh inconclusive and BAZ2B block 44.7µM*.
Screening NC(CSCc1ccccc1Cl)C(=O)O (configuration not stated) returned G9a inh 35.5µM*, JMJD2A Tudor -5.7%, GLS inhibitor -0.3%, HP1b chromo inh 41.7% and BAZ2B block inconclusive.
COc1cc2cc3c(N)c(C(=O)NCc4ccco4)sc3nc2cc1OC was read as G9a inh 28.2µM*, JMJD2A Tudor -22.2%, GLS inhibitor -13.5%, HP1b chromo inh 29.5% and BAZ2B block -4.1%.
O=C(CSc1nc2nn(-c3ccccc3)c(=O)c-2c2n1CCCCC2)c1ccc(O)c(O)c1 was read as G9a inh -40.1%[2.33 µM], JMJD2A Tudor 11.2µM*, GLS inhibitor 10.4%, HP1b chromo inh 28.2µM* and BAZ2B block 10µM*.
Cc1ccc(S(=O)(=O)N(C)CC(=O)N2CCN(C(=O)c3ccco3)CC2)cc1 was read as G9a inh 8.8%[59 µM], JMJD2A Tudor 14.5%, GLS inhibitor -8.1%, HP1b chromo inh 26.5% and BAZ2B block 5.4%.
COC(=O)c1ccc(CSc2nc3ccccc3c(=O)n2-c2ccccc2)o1 was read as G9a inh 15.8µM*, JMJD2A Tudor -20.8%, GLS inhibitor 3.4%, HP1b chromo inh 25.7% and BAZ2B block -24.5%.
Screening C=CCOc1ccc2ccccc2c1CNn1c(C)n[nH]c1=S returned JMJD2A Tudor inconclusive, GLS inhibitor 4.7%, HP1b chromo inh 26.8% and BAZ2B block 40.9%.
`O=Nc1ccc2oc(=O)ccc2c1` gave G9a inh 2.24µM*.
Screening N#Cc1c2n(c3c(=O)n(Cc4ccccc4Cl)cnc13)CCCCC2 returned G9a inh 12.5%, JMJD2A Tudor -5.0%, GLS inhibitor 9.1%, HP1b chromo inh 20.5% and BAZ2B block 9.9%.
COC(=O)/C=C/c1ccccc1S(=O)(=O)N(Cc1ccccc1)Cc1ccco1 was read as G9a inh 8.8%[12.7 µM], JMJD2A Tudor 56.2µM*!, GLS inhibitor -4.8%, HP1b chromo inh 21.8% and BAZ2B block 50.1µM*.
CCNc1ncc2nc(-c3ccc(Cl)cc3)c(=O)n(C3CC3)c2n1 was read as G9a inh 0.2%[12.7 µM].
O=[N+]([O-])c1cc(-c2n(-c3ccccn3)c3ccccc3[n+]2-c2ccccn2)ccc1Cl was read as G9a inh 50.1µM*, JMJD2A Tudor -33.6%, GLS inhibitor -8.2%, HP1b chromo inh -6.6% and BAZ2B block 44.7µM*.
For O=C(O)CCCCCCCCCCC1CCC(O)C1O (configuration not stated) the results were JMJD2A Tudor -2.8%, GLS inhibitor -19.0% and HP1b chromo inh 31.5%.
`CCN(CC)S(=O)(=O)c1ccc(Cl)c(NC(=O)COC(=O)C2CCCCC2)c1` gave G9a inh 17.6%[59 µM], JMJD2A Tudor 1.0%, GLS inhibitor -4.8%, HP1b chromo inh 54.1% and BAZ2B block 3.4%.
`O=c1cccc2n1Cc1cc3ccccc3nc1-2` gave G9a inh 44.7µM*, JMJD2A Tudor -8.6%, GLS inhibitor 5.3%, HP1b chromo inh 21.8% and BAZ2B block -27.1%.
For N#Cc1c(Nc2ccccc2)sc(C(=O)C2CC2)c1N the results were G9a inh 79.4µM*, JMJD2A Tudor 0.7%, GLS inhibitor -2.4%, HP1b chromo inh 42.2% and BAZ2B block 13.0%.
Screening CC1=C(C(=O)N(C(C)C)C(C)C)CC(CC(=O)NCCc2ccccn2)C(=O)N1CCC1=CCCCC1 (configuration not stated) returned GLS inhibitor -1.2%.
For CC(=O)c1cc(C(=O)Nc2ccc3ccccc3c2)c(C)o1 the results were G9a inh -14.9%, JMJD2A Tudor -10.0%, GLS inhibitor 11.9%, HP1b chromo inh 7.9% and BAZ2B block -1.1%.
`COCCNC(=O)/C(C#N)=C/c1c(N2CCN(c3ccc(OC)cc3)CC2)nc2c(C)cccn2c1=O` gave G9a inh 28.2µM*, JMJD2A Tudor 50.1µM*, GLS inhibitor 26.6%, HP1b chromo inh -12.9% and BAZ2B block 39.8µM*.
CS(=O)(=O)N1CCN(Cc2ccc(C(F)(F)F)cc2)CC1 was read as G9a inh 3.16µM*, JMJD2A Tudor 1.58µM*, GLS inhibitor 4.7%, HP1b chromo inh inconclusive and BAZ2B block inconclusive.
For CCOc1ccc(-c2nonc2NC(=O)c2oc3ccc(Br)cc3c2C)cc1 the results were G9a inh 23.8%[59 µM], JMJD2A Tudor -7.2%, GLS inhibitor 1.2%, HP1b chromo inh 70.0% and BAZ2B block 3.0%.
`Cn1c(=O)n(C)c2cc([N+](=O)[O-])c(N3CCN(C(=O)c4ccccc4Cl)CC3)cc21` gave G9a inh 7.0%, JMJD2A Tudor -12.9%, GLS inhibitor -2.3%, HP1b chromo inh 11.2% and BAZ2B block 50.1µM*.
For Cn1cc(Br)c(C(=O)NC(=S)N2CCN(c3ccccn3)CC2)n1 the results were G9a inh 39.8µM*, JMJD2A Tudor -9.8%, GLS inhibitor -1.4%, HP1b chromo inh 17.2% and BAZ2B block inconclusive.
Screening S=C(NCCCCN(Cc1ccc(Cl)cc1)c1ccc(Br)cn1)NCCCc1cnc[nH]1 returned JMJD2A Tudor 44.7µM*, GLS inhibitor 2.8% and HP1b chromo inh 25.1µM*.
`Cc1nc2ccccc2c(C)c1C(=O)c1ccccc1` gave G9a inh 50.1µM*, JMJD2A Tudor -8.3%[11.4 µM], GLS inhibitor -15.6%, HP1b chromo inh 33.8% and BAZ2B block inconclusive.
`CN(C)CCCN(C(=O)CCc1ccccc1)c1nc2ccc(Br)cc2s1` gave G9a inh 79.4µM*, JMJD2A Tudor -33.5%, GLS inhibitor 0.6% and HP1b chromo inh -14.6%.
COc1ccc(OC)c(C2C(C(C)=O)=C(O)C(=O)N2CCC(=O)O)c1 (configuration not stated) was read as G9a inh inconclusive, JMJD2A Tudor inconclusive, GLS inhibitor -0.1%, HP1b chromo inh -7.1% and BAZ2B block 50.1µM*.
